The record followed here is PubChem BioAssay (NCI).

Structures are written as SMILES. About 83,000 compounds went through this panel and 20% of them were active in at least one assay; those are over-represented in the sample as a whole.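 Testing used 96-well plates and a 48-hour single-concentration exposure. Example: -40 means 40% of the starting cells died.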 Active and inactive are the calls of the source. How the source made its calls: active means growth percent below 10; inactive means the rest.

The subject of this assay is HL-60(TB) leukemia. Put plainly: NCI-60 one-dose screen, 48 h (100 = growth as untreated, 0 = no growth, -100 = all killed). The note with it: 10 µM unless noted.
On to `Cn1cccc1/C=C1\C(=O)Nc2ccccc21`, for which the growth was 103% (inactive).
Then `COc1ccc(C(=O)c2ccccc2CN2C(=O)c3ccccc3C2=O)cc1`, with 103% (inactive); and `CCOP(=O)(NC(c1ccccc1)c1ccccc1)OCC`, with 101% (inactive).
Next, `COc1cc(NC(C)CCCN)c2nc(C)ccc2c1OC` (stereo not given): -12.2% (active).
As to `FC(F)(F)c1[nH]ncc1-c1nc2ccc3n[nH]c(C#Cc4cccnc4)c3c2c2c1CCCC2`, the growth was 24.4% (inactive).
Regarding `O=[N+]([O-])c1ccc2ncccc2c1Cl`, the growth is 11.6% (inactive).
For the molecule `O=C1NC(=O)c2c1c1c3ccccc3[nH]c1c1oc3ccc(F)cc3c21`, the growth is 99.5% (inactive).
Next, `NC(=O)c1cccc(-n2ccc3cc(NC(=O)Nc4ccc(Cl)c(Cl)c4)ccc32)n1`: 102% (inactive).
Next, `CCCCCCCCCCCCNC(=O)N[C@H](C(=O)N[C@H]1/C=C/CCNC(=O)/C=C/[C@H](C)NC1=O)C(C)C`: -25.2% (active); `O=C1C=CC(=O)N1CCCCCCCCCCN1C(=O)C=CC1=O`: 12.2% (inactive); `CCCCn1c(=O)c2c(nc3n2CCCN3CCc2ccc(OCC(=O)NCCN(CC)CC)cc2)n(CCCC)c1=O`: 67.3% (inactive).
Next, `COc1cc(/C=C(/c2ccccc2)[N+](=O)[O-])c(OC)c2c1OCO2`: -23% (active).
Regarding `C/C(=C(/c1ccc(Cl)cc1)c1ccc(OCCCN(C)C)cc1)c1ccc(Cl)cc1`, the growth was 72.9% (inactive).
Next, `c1ccc(-c2oc3ccccc3c2-c2ccccc2)cc1`: 48.5% (inactive).
Next, `COc1cc2c(c(OC)c1OC)C(=O)CC(c1cccc(C(=O)Nc3ccc(C#N)cc3)c1)O2` (stereo not given): 47% (inactive).
Turning to `COc1cc2c(c(OC)c1OC)CCC(c1cccc(C(=O)Nc3ccccc3Br)c1)O2` (stereo not given), the growth was 79.3% (inactive).
Then `O=C(Oc1ccc(Cl)cc1[N+](=O)[O-])Oc1ccc(Cl)cc1[N+](=O)[O-]`, with 95.7% (inactive); and `CCN(CC)CCCOc1ccc2ncnc(Nc3ccc(Oc4cccc(C(F)(F)F)c4)c(Cl)c3)c2c1`, with -45.2% (active).
Then `CC/C=C\C[C@H]1CC=C2C(=O)C=C[C@@H]2CC=CCCCC(=O)O[C@@H](CCCCC)CC=C2C(=O)C=C[C@@H]2CC=CCCCC(=O)O[C@@H](CCCCC)CC=C2C(=O)C=C[C@@H]2CC=CCCCC(=O)O[C@@H](CCCCC)CC=C2C(=O)C=C[C@@H]2CC=CCCCC(=O)O1`, with -15.3% [7.9 µM] (active); and `N#C/C(=C\c1ccc([N+](=O)[O-])s1)c1nc2cc(Br)ccc2s1`, with 17.7% (inactive); and `O=C(/C=C/C12c3ccccc3C(c3ccccc31)C1C(=O)NC(=O)C12)c1ccncc1` (stereo not given), with 2.98% (active).
Next, `CCCc1nc(C(C)(C)O)c(C(=O)O)n1Cc1ccc(-c2ccccc2-c2nn[nH]n2)cc1`: 107% (inactive).
For `Nc1ccc2[nH]c(-c3ccccc3)cc(=O)c2c1`, the growth is 88.2% (inactive).
Next, `CCN(CC)c1ccc2c(c1)OS(=O)(=O)N=C2`: 101% (inactive); `O=C1c2cc(Br)ccc2Oc2cc([N+](=O)[O-])ccc2N1c1ccc(I)cc1F`: 81.2% (inactive); `C=C1CC[C@@H]2C(C)(C)[C@@H](O)CC[C@@]2(C)[C@@H]1COc1ccc2ccc(=O)oc2c1`: 69.1% (inactive).
Next, `COc1cc(Br)c(-c2nc(-c3ccccc3)c(-c3ccccc3)n2Cc2ccccc2)cc1OC`: 18.6% (inactive); `COC(=O)[C@H](Cc1cn(C)cn1)NC(=O)[C@H](CC(=O)OCc1ccccc1)NC(=O)Nc1cc(C(F)(F)F)cc(C(F)(F)F)c1`: -68.9% [100 µM] (active).
Next, `CN(C)CCCn1c2c(c3ccncc3c1=O)C(=O)c1ccccc1-2`: -19.8% (active); `Cc1cccc(C)c1-c1cc(Cc2ccc(Cl)cc2)c(=O)[nH]n1`: 90.8% (inactive); `O=C(CS(=O)c1oc(-c2cccs2)nc1S(=O)(=O)c1ccc(Br)cc1)c1ccccc1` (stereo not given): 87.9% (inactive).
For the molecule `COc1ccc(N=C2C(=Nc3ccc(OC)cc3)N(c3ccc(N(C)C)cc3)C(=S)N2c2ccc(OC)cc2)cc1`, the growth is 24.6% (inactive).
Next, `CC1(C)CC(=O)c2c(ccc(C(=O)C[C@@H](N)CO)c2N)O1`: 35.7% (inactive); `COc1ccc(C)cc1OC`: 94.3% (inactive); `NS(=O)(=O)c1ccc(CCN2C(=O)/C(=C\c3ccc(Cl)cc3)C=C2c2ccc3ccccc3c2)cc1`: 99.5% (inactive).
As to `O=C(Nc1cccc(-n2cc(-c3ccncc3)c(-c3ccc(O)c(Cl)c3)n2)c1)c1cc(C(F)(F)F)cc(C(F)(F)F)c1`, the growth is 58.9% (inactive).
Next, `CSc1nc2sc3cccc(Cl)c3n2c(=N)c1C#N`: 91.8% (inactive); `C=C1C(=O)O[C@H]2[C@H]1CC/C(Cn1cc(-c3cccc(Cl)c3)nn1)=C\CC[C@@]1(C)O[C@@H]21`: -24.9% (active).
Next, `COc1c(O[C@@H]2OC(CO)[C@H](O)[C@H](O)C2O)cc2oc3cc(O)c(CC=C(C)C)c(O)c3c(=O)c2c1CC=C(C)C` (stereo not given in full): 94.4% (inactive).
Then `Clc1ccc2c(N3CCN(c4ccnc(NC5CCCCC5)n4)CC3)ccnc2c1`, with -13.8% (active).
